Source: PubChem (Broad Institute)
IDE exosite FP = exo-site inhibitors of human insulin-degrading enzyme | P14735 | purified IDE, FL-6b probe fluorescence polarization; stronger effect = lower value | z-score at 20 µM | 6.3% of 17,000 active | AID 1259349;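 active means z-score of -3 or lower, meaning strong loss of probe binding signal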;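 further: His-tagged human IDE residues 42-1019 made in E. coli with 30 nM FL-6b probe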
* hit, by the source's call. Only a selection was taken, and hits are over-represented in it overall.

SMILES | IDE exosite FP
COc1ccc(C(=O)Nc2ccc3c(c2)C(=O)N(C)[C@H]2CC[C@H](CC(=O)NCC4CC4)O[C@@H]2CO3)cc1 | -0.443
Cc1ccccc1S(=O)(=O)N1[C@@H](C#N)[C@@H](c2ccc(-c3ccc(F)cc3)cc2)[C@@H]1CO | 4.35
Cc1ccc(-c2ccc([C@@H]3[C@@H](CO)N4C(=O)CN(C(=O)CN5CCOCC5)C[C@@H]34)cc2)cc1 | -1.38
COc1ccc2c3c([nH]c2c1)[C@@H](CO)N(C(=O)Nc1ccc(F)cc1)CC31CN(C(=O)Nc2c(C)noc2C)C1 | 1.31
COc1cccc(S(=O)(=O)N2CCCCN3[C@@H](CO)[C@@H](c4ccc(-c5cncnc5)cc4)[C@@H]3C2)c1 | -0.237
O=C(c1cccnc1)N1CCCCN2[C@H](CO)[C@H](c3ccc(C#Cc4cccnc4)cc3)[C@H]2C1 | 4.72
O=C(Nc1ccccc1F)N1CCCCN2[C@H](CO)[C@H](c3ccc(/C=C/c4ccccc4)cc3)[C@@H]2C1 | -3.89*
O=C(Nc1ccc(F)cc1)N1CC(=O)N2[C@H](CO)[C@H](c3ccc(C#Cc4cccnc4)cc3)[C@@H]2C1 | -0.633
O=C(CN1CCOCC1)N1CC2(C1)[C@@H](c1ccccc1)[C@H](CO)N2Cc1cccc(F)c1 | -0.887
COc1ccccc1CNC(=O)C[C@@H]1C[C@H]2c3cc(NC(=O)C4CCC4)ccc3O[C@H]2[C@H](CO)O1 | -0.572
COc1ccccc1NC(=O)N1CC(=O)N2[C@H](CO)[C@@H](c3ccc(-c4cccc(C)c4)cc3)[C@H]2C1 | -0.507
CCCNC(=O)N1[C@H](C#N)[C@H](c2ccccc2C2=CCCC2)[C@@H]1CO | 1.71
CN1C(=O)c2cc(NS(C)(=O)=O)ccc2OC[C@H]2O[C@H](CC(=O)N3CCOCC3)CC[C@H]21 | -1.04
O=C(c1ccncc1)N1CC(=O)N2[C@H](CO)[C@@H](c3ccc(C#CCC4CCCC4)cc3)[C@@H]2C1 | 0.712
COC(=O)C[C@H]1CC[C@H]2[C@H](COc3ccc(NC(=O)Nc4c(C)noc4C)cc3C(=O)N2C)O1 | 0.771
CS(=O)(=O)N1CCCCN2[C@@H](CO)[C@@H](c3ccc(C4=CCCC4)cc3)[C@@H]2C1 | 0.723
COc1ccccc1CN1C[C@@H]2N[C@H](C1)C2c1ccc(-c2ccccc2OC)cc1 (stereo not given in full) | -10.1*
CCCNC(=O)c1cc2c(c(-c3cccc(-c4ccc(F)cc4)c3)n1)[C@H](CCO)N([S@@](=O)C(C)(C)C)C2 | 1.47
O=C(C1CCC1)N1CC(=O)N2[C@H](C1)[C@H](c1ccc(C#CCc3ccccc3)cc1)[C@@H]2CO | -3.03*
O=C(c1cccc(F)c1)N1CC(=O)N2[C@H](CO)[C@@H](c3ccc(C#Cc4ccc(F)cc4)cc3)[C@@H]2C1 | 1.32
O=C(CN1CCOCC1)N1CCCCN2[C@H](CO)[C@@H](c3ccc(C#Cc4ccccc4)cc3)[C@@H]2C1 | -6.17*
Cc1cccc(-c2ccc([C@H]3[C@H]4CN(Cc5cncnc5)CCCCN4[C@H]3CO)cc2)c1 | -5.97*
COc1cccc(CN2CC3(C2)CN(C(=O)C2CC2)[C@H](CO)c2[nH]c4cc(OC)ccc4c23)c1 | 0.318
Cc1ccccc1S(=O)(=O)N1CC(=O)N2[C@H](C1)[C@@H](c1ccc(C#CC3CC3)cc1)[C@@H]2CO | -0.146
CCCC#Cc1ccc([C@H]2[C@H]3CN(Cc4cccnc4)CCCCN3[C@H]2CO)cc1 | 1.19
SMILES | IDE exosite FP
O=C(C1CCOCC1)N1CC(=O)N2[C@H](C1)[C@@H](c1ccc(Br)cc1)[C@@H]2CO | 1.91
N#C[C@@H]1[C@H](c2ccc(C3=CCCC3)cc2)[C@@H](CO)N1C(=O)c1cccc(F)c1 | 6.02
COc1ccccc1-c1ccc([C@H]2[C@@H](CO)N(C(=O)C3CCCCC3)[C@H]2C#N)cc1 | -3.28*
COCC(=O)N1CC(=O)N2[C@H](CO)[C@H](c3ccc(Br)cc3)[C@@H]2C1 | 2.55
O=C(c1cnccn1)N1CC(=O)N2[C@H](CO)[C@@H](c3ccc(-c4ccccc4)cc3)[C@@H]2C1 | -2.96
O=C(NC1CCCCC1)N1CC(=O)N2[C@H](C1)[C@@H](c1ccc(-c3cccc(F)c3)cc1)[C@@H]2CO | -7.9*
COc1ccccc1NC(=O)N1CCCCN2[C@H](CO)[C@H](c3ccc(C#Cc4ccccc4)cc3)[C@@H]2C1 | -0.364
C/C=C/c1ccc([C@H]2[C@H]3CN(C(=O)c4cnccn4)CC(=O)N3[C@H]2CO)cc1 | 3.03
CC(=O)N1[C@@H](CO)[C@H](c2ccccc2)[C@@H]1CN(C(=O)NC(C)C)C1CCCC1 | 2.05
C/C=C/c1ccc([C@@H]2[C@H](CO)N(C(=O)CC)[C@H]2CNC(=O)C2CC2)cc1 | 4.05
O=C(Nc1cccc(F)c1)N1CC(=O)N2[C@H](CO)[C@@H](c3ccc(-c4cccc(F)c4)cc3)[C@H]2C1 | 2.15
CC(C)(C)[S@@](=O)N1Cc2cc(C(=O)NCc3ccccc3F)nc(-c3cccc(-c4cncnc4)c3)c2[C@H]1CCO | -5.53*
Cc1noc(C)c1NC(=O)Nc1ccc2c(c1)C(=O)N(C)[C@H]1CC[C@@H](CC(=O)N[C@@H]3CCN(Cc4ccccc4)C3)O[C@H]1CO2 | 0.416
CNC[C@H]1Oc2c(NC(=O)Nc3cccc4ccccc34)cccc2C(=O)N([C@H](C)CO)C[C@@H]1C | -0.06
